From PubChem BioAssay (Tox21) come the findings set out here.

Assay [1] is described as follows: qHTS RealTime-Glo MT Cell Viability Assay in HepG2 cells - 8 hour (AID 1224873). Note: nearly all actives have a fitted effect of over 55% in size. Note: potency is the fitted concentration of half-maximal effect. Particulars: RealTime-Glo luminescence; series mostly up to 76.8 µM. The method in brief:
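HepG2 cells (600/well) mixed with RealTime-Glo MT reagent, settled 5 h at 37 C/5% CO2 before compound addition. Nonlytic NanoLuc luminescence from viable-cell prosubstrate reduction read repeatedly during 40 h treatment at 37 C.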

Assay [2] is described as follows: A CellTox Green Cytotoxicity Assay to monitor cytotoxicity in HepG2 cells - 16 hour (AID 1224876). Note: nearly all actives have a fitted effect of over 45% in size. Note: potency is the fitted concentration of half-maximal effect. Particulars: CellTox Green fluorescence; series mostly up to 76.8 µM. Put shortly:
(§1)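 HepG2 cells were seeded together with the CellTox Green dye at 600 cells/well, left 5 h at 37 C/5% CO2, then given compounds in DMSO. Fluorescence from dye bound to dead-cell DNA was read repeatedly over 40 h of treatment at 37 C.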

Assay [3] can be described thus: qHTS RealTime-Glo MT Cell Viability Assay in HepG2 cells - 32 hour (AID 1224877). Note: nearly all actives have a fitted effect of over 55% in size. Note: potency is the fitted concentration of half-maximal effect. The note with it: RealTime-Glo luminescence; series mostly up to 76.8 µM. The method in brief: (§2)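 HepG2 cells were seeded at 600 cells/well together with NanoLuc luciferase and a cell-permeant prosubstrate, preincubated 5 h at 37 C/5% CO2, then pin-dosed with compounds in DMSO. Nonlytic luminescence from viable cells was read at each time point.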
A general note: In qHTS, concentration-response curves come from the screen itself.

Assay [4] can be described thus: A CellTox Green Cytotoxicity Assay to monitor cytotoxicity in HepG2 cells - 24 hour (AID 1224878). Note: nearly all actives have a fitted effect of over 45% in size. Note: potency is the fitted concentration of half-maximal effect. The note with it: CellTox Green fluorescence; series mostly up to 76.8 µM. Put shortly:
as §1

Assay [5] can be described thus: qHTS RealTime-Glo MT Cell Viability Assay in HEK293 cells - 0 hour (AID 1224880). Note: top concentration of the series differs between compounds; nearly all actives have a fitted effect of over 45% in size. The note with it: RealTime-Glo luminescence; series mostly up to 76.8 µM. Put shortly: (§3)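 HEK293 cells mixed with RealTime-Glo reagents (NanoLuc plus cell-permeant prosubstrate) at 600 cells/well, preincubated 5 h at 37 C/5% CO2, then given 23 nL compound in DMSO. Nonlytic luminescence from viable cells was read at 0, 8, 16, 24, 32 and 40 h.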

Assay [6] can be described thus: A CellTox Green Cytotoxicity Assay to monitor cytotoxicity in HepG2 cells - 0 hour (AID 1224882). Note: nearly all actives have a fitted effect of over 35% in size. Particulars: CellTox Green fluorescence; series mostly up to 76.8 µM. Put shortly:
as §1

The nature of assay [7]: A CellTox Green Cytotoxicity Assay to monitor cytotoxicity in HepG2 cells - 32 hour (AID 1224883). Note: nearly all actives have a fitted effect of over 50% in size. Note: potency is the fitted concentration of half-maximal effect. Particulars: CellTox Green fluorescence; series mostly up to 76.8 µM. The method in brief: as §1
The nature of assay [8]: A CellTox Green Cytotoxicity Assay to monitor cytotoxicity in HEK293 cells - 8 hour (AID 1224884). Note: nearly all actives have a fitted effect of over 35% in size. Note: potency is the fitted concentration of half-maximal effect. Particulars: CellTox Green fluorescence; series mostly up to 76.8 µM. The method in brief: (§4)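 HEK293 cells premixed with CellTox Green dye were seeded at 600 cells/well and left 5 h at 37 C/5% CO2 before pin transfer of 23 nL compound in DMSO. Fluorescence from dye bound to dead-cell DNA was read during 40 h treatment.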

Assay [9] is described as follows: qHTS RealTime-Glo MT Cell Viability Assay in HepG2 cells - 16 hour (AID 1224885). Note: nearly all actives have a fitted effect of over 50% in size. Note: potency is the fitted concentration of half-maximal effect. The note with it: RealTime-Glo luminescence; series mostly up to 76.8 µM. Put shortly: as §2
Assay [10] in a line: qHTS RealTime-Glo MT Cell Viability Assay in HepG2 cells - 0 hour (AID 1224889). Note: nearly all actives have a fitted effect of over 50% in size. Particulars: RealTime-Glo luminescence; series mostly up to 76.8 µM. Put shortly:
as §2

Assay [11] can be described thus: qHTS assay to identify small molecule antagonists of the estrogen receptor alpha (ER-alpha) signaling pathway using the BG1 cell line in the presence of 0.1 nM 17-beta-estradiol - cell viability counter screen (AID 1259241). Note: nearly all actives have a fitted effect of over 40% in size. Particulars: VM7Luc4E2 (BG1) viability, CellTiter-Fluor protease, 22 h, 0.1 nM estradiol agonist added; series mostly up to 92.4 µM. The method in brief:
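VM7Luc4E2, 4,000 cells/well, phenol red-free medium + 10% charcoal-stripped FBS; 24 hr plating; cpd + 0.1 nM E2 final, 22 hr 37C/5% CO2; CellTiter-Fluor 30 min, fluorescence.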

A short description of assay [12]: A CellTox Green Cytotoxicity Assay to monitor cytotoxicity in HepG2 cells - 40 hour (AID 1224879). Note: nearly all actives have a fitted effect of over 40% in size. Note: potency is the fitted concentration of half-maximal effect. Particulars: CellTox Green fluorescence; series mostly up to 76.8 µM. The method in brief:
as §1

Assay [13] can be described thus: A CellTox Green Cytotoxicity Assay to monitor cytotoxicity in HepG2 cells - 8 hour (AID 1224890). Note: nearly all actives have a fitted effect of over 45% in size. Particulars: CellTox Green fluorescence; series mostly up to 76.8 µM. Put shortly: as §1
Assay [14] in a line: A CellTox Green Cytotoxicity Assay to monitor cytotoxicity in HEK293 cells - 24 hour (AID 1224875). Note: nearly all actives have a fitted effect of over 45% in size. Note: potency is the fitted concentration of half-maximal effect. Particulars: CellTox Green fluorescence; series mostly up to 76.8 µM. Put shortly: as §4
A short description of assay [15]: A CellTox Green Cytotoxicity Assay to monitor cytotoxicity in HEK293 cells - 32 hour (AID 1224881). Note: nearly all actives have a fitted effect of over 40% in size. Note: potency is the fitted concentration of half-maximal effect. Particulars: CellTox Green fluorescence; series mostly up to 76.8 µM. The method in brief:
as §4

Assay [16] is described as follows: qHTS RealTime-Glo MT Cell Viability Assay in HEK293 cells - 8 hour (AID 1224887). Note: nearly all actives have a fitted effect of over 50% in size. Note: potency is the fitted concentration of half-maximal effect. The note with it: RealTime-Glo luminescence; series mostly up to 76.8 µM. The method in brief:
as §3

The nature of assay [17]: A CellTox Green Cytotoxicity Assay to monitor cytotoxicity in HEK293 cells - 16 hour (AID 1224888). Note: nearly all actives have a fitted effect of over 35% in size. Note: potency is the fitted concentration of half-maximal effect. The note with it: CellTox Green fluorescence; series mostly up to 76.8 µM. The method in brief:
as §4

Assay [18] can be described thus: qHTS RealTime-Glo MT Cell Viability Assay in HEK293 cells - 40 hour (AID 1224874). Note: nearly all actives have a fitted effect of over 50% in size. Note: potency is the fitted concentration of half-maximal effect. Particulars: RealTime-Glo luminescence; max response: hits give low values. The method in brief:
as §3

A short description of assay [19]: qHTS RealTime-Glo MT Cell Viability Assay in HEK293 cells - 24 hour (AID 1224886). The note with it: RealTime-Glo luminescence; series mostly up to 76.8 µM. Put shortly: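 HEK293 cells were seeded at 600 cells/well together with NanoLuc luciferase and cell-permeant prosubstrate, preincubated 5 h at 37 C/5% CO2, then given compound in DMSO by pintool. Luminescence from viable-cell prosubstrate reduction was read repeatedly over 40 h.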

Unmarked numbers belong to inactive results. Results filed as inconclusive are left out. Activity calls are given as the source filed them. Calls come from the whole dose curve; as a rule, active = well fitted curve in the direction sought with a large enough effect in the repeat runs; inconclusive = weak or mixed curves; inactive = no such curve, though single readings can be large; an effect the other way counts as inactive or inconclusive.
% is set by controls: 0 for no effect and ±100 for the full control effect.

For the molecule `CN(Cc1cc(Br)cc(Br)c1N)C1CCCCC1`, the Potency result in assay [1], in assay [3], in assay [5], in [6], in [8] and in assay [9] was “inactive” each time. Further, the Potency result in [10] and in assay [11] was “inactive” throughout. Moreover, the Potency was 19 µM (active) in [2], 21.3 µM (active) in [4] and 12 µM (active) in assay [7].
As to `Oc1cc2ccccc2cc1O`, the Potency result in assay [1], in [2], in assay [3], in assay [4], in assay [12] and in [6] was “inactive” each time. Further, the Potency result in [7], in assay [8], in assay [9], in assay [10], in assay [13] and in assay [11] was “inactive” each time.
Turning to `S=P(N1CC1)(N1CC1)N1CC1`, the Potency entry in assay [1], in [14], in assay [3], in assay [4], in assay [12] and in assay [5] was “inactive” throughout. The Potency entry in assay [15], in assay [6], in assay [7], in assay [9], in assay [16] and in assay [17] was “inactive” throughout. For the same molecule, the Potency result in assay [10], in [13] and in assay [11] was “inactive” in each case.
For `CN1CCN(C2Cc3ccccc3Sc3ccc(Cl)cc32)CC1` (configuration not stated), the Potency in [18] was 23.9 µM (active); in assay [14] it was 21.3 µM (active); in assay [2] it was 26.8 µM (active); in assay [3], 23.9 µM (active); in assay [4], 23.9 µM (active); in assay [12], 23.9 µM (active). Besides, the Potency was 21.3 µM (active) in assay [15], 23.9 µM (active) in [7], 19 µM (active) in assay [8] and 21.3 µM (active) in assay [17]. Further, the Potency entry in assay [5], in [6], in assay [16], in assay [10] and in assay [11] was “inactive” throughout.
In the case of `CCC(C)c1cc([N+](=O)[O-])cc([N+](=O)[O-])c1OC(=O)OC(C)C` (configuration not stated), the Potency in assay [1] was 43.6 µM (active); in assay [9], 49 µM (active); in [16], 49 µM (active). Also, the Potency entry in [14], in [2], in assay [5], in assay [15], in [8] and in assay [17] was “inactive” in each case. For the same molecule, the Potency result in [10] and in assay [13] was “inactive” throughout.
Turning to `C/C=C/c1ccc(OC)c(OC)c1`, the Potency entry in assay [1], in assay [14], in assay [3], in [4], in assay [12] and in [5] was “inactive” each time. In addition, the Potency entry in assay [7], in assay [8], in [9], in [19], in assay [16] and in assay [17] was “inactive” each time. Moreover, the Potency result in assay [10] and in assay [11] was “inactive” throughout.
In the case of `CCOB(OCC)OCC`, the Potency entry in [1], in assay [3], in assay [15], in [6], in assay [8] and in assay [9] was “inactive” each time. Besides, the Potency entry in assay [17], in assay [10], in assay [13] and in [11] was “inactive” throughout.
For `C=CC(=O)OCC(O)COc1ccccc1` (configuration not stated), the max response in assay [18] is 8.54%. For the same molecule, the Potency entry in assay [14], in [2], in assay [3], in [4], in assay [5] and in assay [6] was “inactive” each time. The Potency entry in assay [7], in [8], in assay [19], in [16], in assay [17] and in assay [13] was “inactive” throughout. Besides, the Potency entry in assay [11] is “inactive”.
For the molecule `CCCSS/C(CCO)=C(\C)N(C=O)Cc1cnc(C)nc1N`, the Potency result in assay [1], in [14], in assay [2], in [4], in [5] and in [15] was “inactive” in each case. Moreover, the Potency entry in [6], in [8], in assay [9], in [16], in assay [17] and in assay [10] was “inactive” in each case. The Potency result in assay [13] and in assay [11] was “inactive” each time. In addition, the Potency in assay [12] is 26.8 µM (active).
